Screening results as filed in PubChem BioAssay.
Only some compounds are listed: those with a hit (about 12% of all), similar ones and a draw of the others.
BAZ2B block: BAZ2B (human) inhibition. hit rate 4.4% among 360,000. AID 504333. AlphaScreen BAZ2B-H3K14Ac peptide displacement. Potency, µM (highest dose often 114 µM), inactives show at the highest dose activity change, negative = inhibition, actives largely listed as inhibitors. Q9UIF8; note: potency is the fitted concentration of half-maximal effect; % is set by controls: 0 for no effect and ±100 for the full control effect; nearly all actives have a fitted effect of over 60% in size
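AlphaScreen displacement: compounds (up to 110uM) incubated 30 min at room temperature with a preformed 50 nM BAZ2B/50 nM biotinylated H3K14Ac peptide complex in PBS pH 7.4 with Tween-20. Donor and acceptor beads at 10 ug/mL final added, 20 min light-protected before reading.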
G9a inh: G9a (human) methyltransferase inhibition. Potency, µM (titrated, usually from 102 µM), without a hit: at the top dose activity, negative = inhibition, hits mostly inhibitors. G9a H3K9 monomethylation, AlphaScreen, 2 h. Q96KQ7. AID 504332. hit rate 8.8% among 350,000; note: potency is the fitted concentration of half-maximal effect; % is set by controls: 0 for no effect and ±100 for the full control effect; nearly all actives have a fitted effect of over 75% in size
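AlphaScreen read-out: biotin-H3K9 peptide (500 nM) methylation by 20 nM enzyme with 20 uM SAM, 2 h at room temperature after 15 min compound preincubation; anti-monomethyl H3K9 antibody plus donor/acceptor beads, 10 min dark.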
PI5P4K alpha inh: inhibitors of human PI5P4K alpha; AID 652105; hit rate 1.2% among 330,000; P48426; PI5P4Kalpha enzyme, ADP-Glo luminescence, 60 min; stronger effect = lower value; max response, %; active = max response of -50% or lower; inconclusive = between -30% and -50%; inactive = -30% or higher; note: value at the top dose of about 77 µM; % is set by controls: 0 for no effect and ±100 for the full control effect
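qHTS, 1536-well: enzyme/substrate mix, compound by pin tool, 5 microM ATP final; RT 60 min; ADP-Glo reagents 1 (45 min) then 2 (30 min); luminescence.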
JMJD2A Tudor: blocks the human JMJD2A Tudor domain; hit rate 4.4% among 390,000; O75164; Potency, µM (series often up to 114 µM), inactives show top-dose activity change, negative = inhibition, actives largely listed as inhibitors; AlphaScreen JMJD2A-Tudor / H3K4me3 peptide binding; AID 504339; note: potency is the fitted concentration of half-maximal effect; % is set by controls: 0 for no effect and ±100 for the full control effect; nearly all actives have a fitted effect of over 50% in size
HP1b chromo inh: inhibitors of HP1-beta chromodomain binding to methylated histone tails; P83916; AlphaScreen HP1-beta / biotin-H3K9me3 peptide binding; Potency, µM (top dose mostly 114 µM), for inactives: top-dose activity change, negative = inhibition, most hits filed as inhibitors; hit rate 0.56% among 390,000; AID 540317; note: potency is the fitted concentration of half-maximal effect; nearly all actives have a fitted effect of over 70% in size
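HP1-beta protein (50 nM final) preincubated 30 min at room temperature with biotinylated H3(1-18)K9me3 peptide (50 nM) in PBS pH 7.4, 0.01% Tween-20, then compound added for 30 min. AlphaScreen streptavidin donor/nickel chelate acceptor beads (10 ug/mL final), 30 min dark, luminescence read.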
PLK1 PBD inh: PLK1 (human) polo-box domain binding inhibition; Plk1 PBD binding of FITC phosphopeptide, fluorescence polarization; Potency, µM, without a hit: max response, negative = inhibition, actives largely listed as inhibitors; hit rate 2.8% among 360,000; note: potency is the fitted concentration of half-maximal effect; series mostly up to about 57 µM; % is set by controls: 0 for no effect and ±100 for the full control effect; nearly all actives have a fitted effect of over 65% in size
Target sequence (P53350 whole entry, looked up, the tested form may be a part): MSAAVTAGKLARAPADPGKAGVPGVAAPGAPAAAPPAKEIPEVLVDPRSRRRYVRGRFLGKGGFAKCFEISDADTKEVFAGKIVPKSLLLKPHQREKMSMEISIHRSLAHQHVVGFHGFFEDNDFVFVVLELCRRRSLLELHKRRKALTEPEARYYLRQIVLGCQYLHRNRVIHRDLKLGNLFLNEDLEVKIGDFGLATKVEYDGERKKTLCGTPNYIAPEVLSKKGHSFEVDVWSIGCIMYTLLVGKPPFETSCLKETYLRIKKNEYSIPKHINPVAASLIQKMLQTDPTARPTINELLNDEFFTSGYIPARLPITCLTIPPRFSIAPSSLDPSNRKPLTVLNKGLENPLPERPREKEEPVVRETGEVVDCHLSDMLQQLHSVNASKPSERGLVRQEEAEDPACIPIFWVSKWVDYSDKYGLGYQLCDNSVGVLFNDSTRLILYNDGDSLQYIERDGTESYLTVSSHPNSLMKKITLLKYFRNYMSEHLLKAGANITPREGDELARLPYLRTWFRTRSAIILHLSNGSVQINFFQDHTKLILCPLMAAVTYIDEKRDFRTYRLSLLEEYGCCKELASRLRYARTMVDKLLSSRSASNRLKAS
* = called active by the depositor; i = inactive; ? = inconclusive; . = no result given; [ ] = remark or other dose. Unless noted, calls come from the whole dose curve; as a rule, active = well fitted curve in the direction sought with a large enough effect; inconclusive = small, poorly fitted or top-dose-only effect, or another doubt; inactive = no such curve, though single readings can be large; an effect the other way counts as inactive or inconclusive.

SMILES | BAZ2B block | G9a inh | PI5P4K alpha inh | JMJD2A Tudor | HP1b chromo inh | PLK1 PBD inh
Cc1cc(Cl)c(OCCCN(C)C)c(Br)c1 | -37% | 11µM* | 0 | 8.9µM* | ? | -2%
Cc1ccc(C)c(Oc2coc3cc(OC(=O)c4cccs4)ccc3c2=O)c1 | . | . | -20 | -9%[11.4 µM] | -1% | 9.5µM*
Cn1c(-n2cccc2)c(-c2c(-c3ccc(F)cc3)[nH]c3c2c(=O)n(C)c(=O)n3C)c(=O)n(C)c1=O | -28% | 7%[59 µM] | . | -14% | ? | .
COC(=O)c1cn(NC(=O)c2ccc(OC)c(OC)c2)c(=O)c2ccccc12 | -3% | 3%[59 µM] | -4 | -18%[57.1 µM] | 12% | -6%
CCN(CC)c1ccc(C2CC(=O)NC3=C2C(=O)CC(C)(C)C3)cc1 (stereo not drawn) | -33% | 50µM* | -1 | -19% | 7% | -2%
CCOc1ccc(NC(=O)c2ccc3c(c2)CCN3S(C)(=O)=O)cc1 | -3% | . | 10 | -14% | 4% | -7%
S=c1[nH]nc(-c2ccc3ccccc3n2)o1 | 6% | 8.9µM* | ? | -33% | 69% | -12%
CCCc1nnc(NC(=O)Cn2c(=O)oc3cc(Br)ccc32)s1 | -9% | 28µM* | . | -6% | 6% | 0%
O=C(CSc1cn[nH]n1)Nc1ccccc1C(F)(F)F | 0% | 25µM* | -6 | 7% | 39% | -19%
CCOC(=O)c1c(C)[nH]c(C)c1C(=O)COC(=O)c1ccc(OC)cc1 | ? | 40µM* | 9 | -18%[57.1 µM] | -3% | -15%
CCOc1ccc2[nH]c(=O)c(CN(Cc3cccs3)C(CC)c3nnnn3C(C)(C)CC)cc2c1 (stereo not drawn) | -1% | 20%[59 µM] | ? | -27%[11.4 µM] | ? | 8.4µM*
COc1cc(NC(=S)NCc2ccc(S(N)(=O)=O)cc2)c(OC)cc1Cl | ? | 35µM* | -4 | -23% | ? | -24%
CN(C)c1ncc2nc(CCc3ccccc3)c(=O)n(Cc3cccs3)c2n1 | . | 9%[0.501 µM] | . | . | . | .
COc1cc(CN(C)CC2CCCN(CCc3cccc(C(F)(F)F)c3)C2)ccc1O (stereo not drawn) | -32% | 45µM* | 1 | -25% | 18% | 1%
O=C(O)CCc1ccc(-c2ccc(Cl)cc2)n1CCC(=O)O | -38% | 1%[59 µM] | . | -36% | 31% | -21%
CCCCNC(=O)CNC(=S)N(Cc1ccc(C)cc1)Cc1ccco1 | -37% | 28µM* | -10 | -33% | -16% | -10%
COc1cc(N/N=C/c2ccccc2O)ncn1 | 28µM* | 22% | -23 | 45µM* | 9% | -14%
CCc1ccccc1NC(=O)C1CCCN(C(=O)c2cnn(-c3ccccc3)c2-n2cccc2)C1 (stereo not drawn) | -14% | 10%[59 µM] | . | -13% | 13% | .
COc1ccc(C2C(C#N)=C(N)Nc3nc4ccccc4n32)cc1 (stereo not drawn) | 3% | ? | 1 | -11% | 15% | -9%
O=C(CSc1nc2ccccc2[nH]1)c1ccco1 | 17% | -9%[59 µM] | -25 | -3% | 14% | ?
Cc1ccc(CNC(=O)c2ccc(Cn3cc(-c4ccc(C)cc4)nc3-c3ccncc3)cc2)cc1 | ? | -24% | -3 | ? | ? | -5%
CN1C(=O)/C(=C/C=C2\SCCN2C)SC1=S | -10% | 8.9µM* | . | . | . | .
COC(=O)CNC(=O)CNC(=O)c1nn(-c2ccc(OC)c(OC)c2)c(=O)c2ccccc12 | 3% | 10% | 2 | -6% | 26% | -17%
Cc1ccc(C)c(NC(=O)c2ccccc2O)c1 | 4% | 17%[59 µM] | ? | ? | -12% | 3.4µM*
Cc1ccc2nc3c(cc2c1)c(C)nn3-c1ccccc1 | 416% | i | 20 | 476% | i | 4%
SMILES | BAZ2B block | G9a inh | PI5P4K alpha inh | JMJD2A Tudor | HP1b chromo inh | PLK1 PBD inh
Cc1ccc(-n2nc(C)c3c2OC(N)=C(C#N)C3c2ccncc2)cc1 (stereo not drawn) | -11% | 45µM* | -14 | ? | 1% | -4%
CN(C)CCNC(=S)Nc1ccc(-c2nc3ccccc3[nH]2)cc1 | -8% | 50µM* | -11 | -15% | 55% | -10%
O=C(O)CCC(=O)Nc1ccccc1Oc1ccccc1 | -21% | -11% | 3 | 20µM* | 1% | 27µM*
CC1CCN(S(=O)(=O)c2c[nH]c(=O)[nH]c2=O)CC1 | 12% | 0% | 1 | -11% | 38% | -4%
CCOc1ccccc1CNC(=O)c1sc2ncccc2c1-n1cccc1 | -16% | -22%[59 µM] | . | -9% | 9%[57 µM] | .
CC(C)(C)c1ccc(C(=O)NCC(=O)NCC(C)(C)N2CCOCC2)cc1 | -2% | -12% | 3 | -5% | 26% | -16%
O=C(N/N=C/c1ccc(N2CCOCC2)s1)c1ccccc1Br | -26% | ? | 11 | -9% | 23% | -5%
COc1ccc2c3c(ccc2c1)C(=O)/C(=C/O)CC3 | . | . | ? | 7.9µM* | 35µM* | 4.2µM*
CCOc1ccc(C(=S)NC2CCCCC2)cc1 | -20% | 10µM* | . | -9% | -20% | 27µM*
O=C(O)c1cccc2c1-c1ccc(Cl)cc1C2=O | . | . | 3 | -15% | 38% | -5%
CC[n+]1c(/C=C2\C=C(C)CC(C)(C)C2)sc2ccccc21 | 56µM* | ? | . | 40µM* | -35% | 21µM*
COc1cccc2c(=O)c3c([nH]c12)OC(C)(C)C3 | . | . | 0 | -7% | 20% | 5%
Cc1n[nH]c(=O)nc1NCCc1ccccc1 | -5% | 89µM* | -2 | 21% | 16% | -18%
O=C(/C=C/c1ccncc1)c1cc(Cl)ccc1O | 45µM* | 22µM* | -22 | 35µM* | ? | -20%
Cc1ccc(S(=O)(=O)NC(=O)CSc2nc3ccccc3s2)cc1 | -1% | 50µM* | . | -17% | 25% | ?
Nc1ncc(-c2ccccc2)n1CC1CCCO1 (stereo not drawn) | 20µM* | 29%[0.501 µM] | . | ? | 6% | ?
O=C(Nc1cccc(S(=O)(=O)N2CCOCC2)c1)c1ccc(Cl)c([N+](=O)[O-])c1 | -25% | -12% | 0 | -17% | -1% | -11%
CN1CCN(S(=O)(=O)c2cccc(C(=O)Oc3cccc(C#N)c3)c2)CC1 | 9% | ? | 6 | -17% | 23% | -20%
C=CCNC(=O)CSc1nc2sccc2c(=O)n1-c1ccccc1 | 6% | -15% | -60* | -8% | 6% | -22%
Cc1ccc(C)c(NC(=O)CCN2CCCC(C)C2)c1 (stereo not drawn) | 9% | . | 0 | -5% | 55% | -4%
COc1ccc(C(C)NC(=O)C2CCCC2)cc1OC (stereo not drawn) | -10% | 8% | 3 | 5% | 20% | -9%
